Data: PubChem BioAssay (Tox21)
“And” between values parts separate entries of the source, which are not always exact repeats. Equal values may be shown once. Results filed as inconclusive are left out. Entries that show only a call come without a potency. Where a structure was tested more than once in an assay, its records may differ in their call. The source made the active and inactive calls. The call rests on the fitted dose curve; in most records, active means well fitted cell-killing curve with a large enough effect in the repeat runs; inconclusive means weak or mixed curves, or effect the other way; inactive means no such curve, though single readings can be large or run the other way.
Potency means the concentration at half of the fitted maximal effect.

Experiment: qHTS assay to identify small molecule antagonists of the thyroid receptor (TR) signaling pathway - cell viability counter screen (AID 743064); further: nearly all actives have a fitted effect of over 50% in size
Conditions: GH3.TRE-Luc viability, CellTiter-Fluor, 24 h; series mostly up to 70.3 µM
How it was run: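 Viability of T3-stimulated (1 nM final) GH3.TRE-Luc cells is measured by CellTiter-Fluor fluorescence after 23.5 h compound exposure at 37 °C plus 30 min reagent incubation.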
In the case of O=[N+]([O-])c1ccc(O)c([N+](=O)[O-])c1, the Potency was 61.1 µM (active).
With N[C@@H](Cc1ccc(N(CCCl)CCCl)cc1)C(=O)O the Potency was 10.6 µM (active) and 26.2 µM (active).
For c1ccc(P(c2ccccc2)c2ccccc2)cc1, the Potency was “inactive”.
With CCC(C)c1ccc(O)cc1 (configuration not stated) the Potency was “inactive”.
In the case of CC(C)=CC1C(C(=O)OCc2coc(Cc3ccccc3)c2)C1(C)C (configuration not stated), the Potency was “inactive”.
In the case of O=[N+]([O-])c1c(Cl)c(Cl)c(Cl)c(Cl)c1Cl, the Potency was 54.5 µM (active).
In the case of CC1(C)C(C=C(Cl)Cl)C1C(=O)OC(C#N)c1cccc(Oc2ccccc2)c1 (configuration not stated), the Potency was “inactive”.
With ClC1C(Cl)C(Cl)C(Cl)C(Cl)C1Cl (configuration not stated) the Potency was “inactive”.
With CCCCCc1cc(O)cc(O)c1 the Potency was “inactive”.
In the case of Brc1ccc(Oc2cc(Br)c(Br)cc2Br)c(Br)c1, the Potency was 48.9 µM (active).
For c1ccc(NNc2ccccc2)cc1, the Potency was “inactive”.
For CCCCN(CC)c1c([N+](=O)[O-])cc(C(F)(F)F)cc1[N+](=O)[O-], the Potency was 54.5 µM (active).
For c1nc[nH]n1, the Potency was “inactive”.
With CCC(C)c1cc([N+](=O)[O-])cc([N+](=O)[O-])c1O (configuration not stated) the Potency was 27.3 µM (active).
For C=CC(=O)OCCO, the Potency was “inactive”.
For C#CCOS(=O)OC1CCCCC1Oc1ccc(C(C)(C)C)cc1 (configuration not stated), the Potency was 6.86 µM (active).
With Cc1cc(Cl)ccc1OCCCC(=O)O the Potency was “inactive”.
In the case of N#CCCCl, the Potency was “inactive”.
With CC(C)N(C(=O)SCC(Cl)=C(Cl)Cl)C(C)C the Potency was 47.9 µM (active).
With Cc1cc(C)cc(C)c1 the Potency was “inactive”.
In the case of O=C(CCl)c1ccccc1, the Potency was “inactive and 68.6 µM (active)”.
In the case of CCOC(=O)C(C)OC(=O)c1cc(Oc2ccc(C(F)(F)F)cc2Cl)ccc1[N+](=O)[O-] (configuration not stated), the Potency was “inactive”.
